High-throughput results: PubChem, National Center for Advancing Translational Sciences (NCATS)
This excerpt belongs to a sample that is enriched for hits.
HT1080-NT tox = kills 2HG-producing HT-1080-NT fibrosarcoma cells. Potency, µM (titrated, usually from 46.1 µM), for the others: at the top dose activity, negative = less viability, actives largely listed as cytotoxic. 360,000 compounds, 1.6% hits. HT-1080-NT fibrosarcoma viability, CellTiter-Glo ATP luminescence, 48 h. AID 686970;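 note: NT is the 2HG producing partner of a matched IDH1 knockdown line; potency is the fitted concentration of half-maximal effect; 0% = DMSO-treated cells and -100% = media-only wells without cells; nearly all actives have a fitted effect of over 55% in size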
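Toxicity toward the 2HG-producing NT line was scored as %Activity, normalised to DMSO and no-cell wells, from CellTiter-Glo luminescence after 48 hours' treatment.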
IL-1B inflam inh = inhibitors of inflammasome signaling (IL-1 beta secretion) | THP-1 LPS/ATP IL-1B secretion, AlphaLISA, 16 h; active compounds read low | activity change, % at 57.5 µM | 360,000 compounds, 4.7% hits | AID 743279; in the data active = activity change below about -50%; inconclusive = mostly about -30% to -49%
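THP-1 cells pretreated 1 hr with compounds (up to 57.5 uM final), then stimulated with LPS (250 ng/mL final) plus ATP (1.25 mM final); secreted IL-1B measured by AlphaLISA after 16 hr, decreased signal indicating inhibition.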
TDP1 cell CPT = DT40-hTDP1 cell growth loss with CPT; chicken DT40 Tdp1-/-;hTDP1 cells + 20 nM CPT, ATP luminescence, 48 h; Potency, µM (titrated, usually from 46.2 µM), for inactives: top-dose activity change, negative = growth inhibition, actives largely listed as inhibitors; 420,000 compounds, 12% hits; note: potency is the fitted concentration of half-maximal effect; nearly all actives have a fitted effect of over 55% in size
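Cell growth measured by CellTiter-Glo luminescence after a minimum 48 h, 37 C compound exposure with 20 nM CPT in Tdp1-knockout DT40 cells stably expressing hTDP1, seeded 400/well; qHTS titration format.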
HT1080 IDH1KD tx = kills HT-1080 cells with IDH1 knockdown | 360,000 compounds, 2% hits | HT-1080 IDH1 knockdown viability, ATP luminescence, 48 h | Potency, µM (series often up to 46.1 µM), for the others: top-dose activity, negative = toxicity, most hits filed as cytotoxic;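 note: potency is the fitted concentration of half-maximal effect; 0% = DMSO wells and -100% = cell-free medium wells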
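CellTiter-Glo luminescence after 48 h compound exposure at 37 degrees C of IDH1-knockdown HT-1080 cells in 5% FBS RPMI. %Activity scaled between DMSO wells and cell-free media wells, with curves fitted and assigned curve classes.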
12-LOX inh = ALOX12 (human) lipoxygenase inhibition | Potency, µM (highest dose often 108 µM), without a hit: at the highest dose activity change, negative = inhibition, most hits filed as inhibitors | purified 12hLO, xylenol orange hydroperoxide absorbance | P18054 | 580,000 compounds, 1.1% hits | AID 1671190; note: potency is the fitted concentration of half-maximal effect
Target sequence (P18054 whole entry, looked up): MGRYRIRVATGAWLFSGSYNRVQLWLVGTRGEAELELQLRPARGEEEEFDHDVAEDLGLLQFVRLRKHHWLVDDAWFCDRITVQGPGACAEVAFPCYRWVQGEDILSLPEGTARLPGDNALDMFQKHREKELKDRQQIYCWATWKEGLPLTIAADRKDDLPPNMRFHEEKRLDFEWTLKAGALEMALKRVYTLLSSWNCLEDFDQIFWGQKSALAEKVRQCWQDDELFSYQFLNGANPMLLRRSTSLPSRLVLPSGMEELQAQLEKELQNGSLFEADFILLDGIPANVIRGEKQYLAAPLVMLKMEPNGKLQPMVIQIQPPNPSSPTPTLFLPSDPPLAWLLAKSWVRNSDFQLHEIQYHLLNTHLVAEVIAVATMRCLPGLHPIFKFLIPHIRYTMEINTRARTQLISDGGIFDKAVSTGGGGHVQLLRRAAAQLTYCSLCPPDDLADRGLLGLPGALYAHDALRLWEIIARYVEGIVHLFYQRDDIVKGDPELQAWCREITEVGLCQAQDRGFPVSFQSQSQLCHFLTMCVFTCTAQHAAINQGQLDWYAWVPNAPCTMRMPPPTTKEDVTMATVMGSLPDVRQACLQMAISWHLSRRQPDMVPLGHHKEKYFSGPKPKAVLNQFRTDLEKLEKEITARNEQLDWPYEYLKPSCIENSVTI
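Purified human 12hLO (150 nM final) in 25 mM Hepes, 0.01% Triton X-100, pH 7.0 was preincubated 15 min at room temperature with compound. Then 40 uM arachidonic acid was added, 30 min. Hydroperoxide was read by Fe-XO absorbance ratio 573/405 nm.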
DT40 TDP1 no CPT = qHTS for Inhibitors of human tyrosyl-DNA phosphodiesterase 1 (TDP1): qHTS in cells in absence of CPT; Potency, µM (highest dose often 46.2 µM), without a hit: at the highest dose activity change, negative = growth inhibition, usual class: inhibitors; AID 686978, 2013; 420,000 compounds, 15% hits; DT40 Tdp1-/- hTDP1 cells, no CPT, ATP luminescence, 48 h; note: potency is the fitted concentration of half-maximal effect; nearly all actives have a fitted effect of over 55% in size
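Camptothecin absent (DMSO only). Human TDP1-complemented DT40 knockout cells, 400 cells/well, 37 °C for minimum 48 hr; ATP measured via CellTiter-Glo, 30 min dark incubation, luminescence.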
Active calls of the source: *; [ ] = remark or other dose. Unless noted, calls come from the whole dose curve; as a rule, active = well fitted curve in the direction sought with a large enough effect; inconclusive = small, poorly fitted or top-dose-only effect, or another doubt; inactive = no such curve, though single readings can be large; an effect the other way counts as inactive or inconclusive. Unless noted, % is set by controls: 0 for no effect and ±100 for the full control effect.

Screening COc1cccc2c1OCC(C(=O)O)C2 (stereo not drawn) returned HT1080-NT tox 11.0%, IL-1B inflam inh 21.3, TDP1 cell CPT 13.1%, HT1080 IDH1KD tx inconclusive, 12-LOX inh inconclusive and DT40 TDP1 no CPT -0.5%.
Screening COc1ccc2c(c1OC)C(CC(C)=O)N1CCc3cc4c(cc3C1C2=O)OCO4 (stereo not drawn) returned 12-LOX inh -17.1%.
Screening COC(=O)c1ccc(C2C(C#N)=C(N)OC3=C2C(=O)CC(C)(C)C3)cc1 (stereo not drawn) returned 12-LOX inh -29.8%.
COc1ccc(-c2cc(CNc3nc4cc(-c5ccccc5C)sc4c(=O)n3C)on2)cc1 was read as HT1080-NT tox -0.5%, IL-1B inflam inh -23.9, TDP1 cell CPT 16.4µM*, HT1080 IDH1KD tx -3.1%, 12-LOX inh -0.6% and DT40 TDP1 no CPT 20.6µM*.
CC(C)NC(=O)c1ccc(Cn2cnc3ccccc3c2=O)cc1 was read as 12-LOX inh 45.8%.
Screening c1csc(CNc2ccn3nc(-c4ccc(OCCN5CCOCC5)cc4)cc3n2)c1 returned HT1080-NT tox inconclusive, IL-1B inflam inh -14.1, TDP1 cell CPT 20.6µM*, HT1080 IDH1KD tx inconclusive, 12-LOX inh 4.9% and DT40 TDP1 no CPT 16.4µM*.
For CC(C)(c1ccccc1)c1ccc(OCCCNCCO)cc1 the results were HT1080-NT tox inconclusive, IL-1B inflam inh inconclusive, TDP1 cell CPT inconclusive, HT1080 IDH1KD tx 18.4µM*, 12-LOX inh -60.5% and DT40 TDP1 no CPT 20.6µM*.
For COc1ccc(OCCSc2nnc(CCNC(=O)c3ccc(OC)cc3)n2C)cc1 the results were HT1080-NT tox 4.4%, IL-1B inflam inh -16.2, TDP1 cell CPT inconclusive, HT1080 IDH1KD tx -18.1%, 12-LOX inh 5.5% and DT40 TDP1 no CPT -26.3%.
For CCOCCCNC(=O)c1cc(Cl)c(NC(=O)C2=C(C)OCCS2)cc1OC the results were HT1080-NT tox 0.2%, IL-1B inflam inh -18.2, TDP1 cell CPT inconclusive, HT1080 IDH1KD tx -0.5%, 12-LOX inh 14.9% and DT40 TDP1 no CPT 11.6µM*.
For O=S(=O)(Nc1ccc(-c2csc(-c3ccccc3)n2)cc1)c1ccccc1 the results were HT1080-NT tox inconclusive, IL-1B inflam inh -102.0*, TDP1 cell CPT -40.7%, HT1080 IDH1KD tx inconclusive, 12-LOX inh -8.7% and DT40 TDP1 no CPT 18.4µM*.
Screening Cn1c(=O)c2c(nc(N/N=C/c3cccnc3)n2Cc2ccccc2)n(C)c1=O returned HT1080-NT tox -5.4%, IL-1B inflam inh 29.9, TDP1 cell CPT 11.6µM*, HT1080 IDH1KD tx -1.8%, 12-LOX inh 496.6% and DT40 TDP1 no CPT 25.9µM*.
Screening O=C(NCc1ccccc1Cl)C1CCN(S(=O)(=O)c2ccc(N3CCCC3=O)cc2)CC1 returned HT1080-NT tox 11.3%, IL-1B inflam inh -16.3, TDP1 cell CPT 16.4µM*, HT1080 IDH1KD tx 16.9%, 12-LOX inh 9.5% and DT40 TDP1 no CPT inconclusive.
`CCOc1ccccc1NC(=O)c1cc(S(=O)(=O)NC2CCCC2)ccc1F` gave TDP1 cell CPT -19.0%, 12-LOX inh -12.2% and DT40 TDP1 no CPT inconclusive.
For COc1ccc(C2CC(=O)Nc3c2c(=O)nc(SC)n3C)cc1 (stereo not drawn) the results were 12-LOX inh -3.1%.
Screening CN(C)c1cc(N2CCCC(NC(=O)COc3ccccc3)C2)ncn1 (stereo not drawn) returned 12-LOX inh 38.8%.
`O=C(COc1ccc(C(=O)c2ccccc2)cc1)NCC1CCCCC1` gave HT1080-NT tox -9.4%, IL-1B inflam inh -14.5, TDP1 cell CPT 16.4µM*, HT1080 IDH1KD tx -15.4%, 12-LOX inh 9.6% and DT40 TDP1 no CPT 16.4µM*.
For COc1cc(Nc2nc3ccccc3nc2-n2nc(C)cc2C)cc(OC)c1 the results were 12-LOX inh -0.5%.
Screening CCn1c(=N)n(CC(=O)c2cccc([N+](=O)[O-])c2)c2ccccc21 returned HT1080-NT tox 3.6%, IL-1B inflam inh -26.6, TDP1 cell CPT inconclusive, HT1080 IDH1KD tx 1.4%, 12-LOX inh -10.3% and DT40 TDP1 no CPT 20.6µM*.
Screening COc1ccc(C(=O)Oc2cccc(/C=N/NC(N)=S)c2)cc1 returned HT1080-NT tox -12.3%, IL-1B inflam inh 0.0, TDP1 cell CPT inconclusive, HT1080 IDH1KD tx -12.5%, 12-LOX inh 39.8µM* and DT40 TDP1 no CPT inconclusive.
COc1ccc(CN2C[C@@H]3C(=O)N(CCN4CCc5ccccc5C4)C(=O)[C@@H]3C2)c(OC)c1 was read as 12-LOX inh 37.2%.
Screening O=C(Cc1ccc(Cl)cc1)Nc1ccc2oc(=O)ccc2c1 returned HT1080-NT tox 16.7%, IL-1B inflam inh inconclusive, TDP1 cell CPT -22.7%, HT1080 IDH1KD tx -17.0%, 12-LOX inh -27.1% and DT40 TDP1 no CPT -26.5%.
Screening O=C(c1cccc(F)c1)N1CCC[C@@]2(CCN(c3ccccc3)C2)C1 returned TDP1 cell CPT inconclusive, 12-LOX inh -7.6%[57.4 µM] and DT40 TDP1 no CPT inconclusive.
For Cc1ccc(-n2ncc(C(=O)NCCN3CCc4ccccc4C3)c2C2CCN(C(=O)OC(C)(C)C)CC2)cc1C the results were TDP1 cell CPT 16.4µM*, 12-LOX inh -25.8% and DT40 TDP1 no CPT 20.6µM*.
COc1ccc(NC(=O)CSCC(=O)Nc2ccccc2N2CCCCC2)cc1 was read as HT1080-NT tox -4.7%, IL-1B inflam inh -13.0, TDP1 cell CPT inconclusive, HT1080 IDH1KD tx -7.1%, 12-LOX inh -26.8% and DT40 TDP1 no CPT 29.1µM*.
For CCc1ccc(-c2noc(CCC(=O)Nc3nc4ccccc4n3CC)n2)cc1 the results were 12-LOX inh 9.6%.
`C=CCn1c(SCC(C)=O)nc2scc(-c3ccc(C)o3)c2c1=O` gave HT1080-NT tox -22.9%, IL-1B inflam inh -21.3, TDP1 cell CPT inconclusive, HT1080 IDH1KD tx inconclusive, 12-LOX inh -8.1% and DT40 TDP1 no CPT inconclusive.
`Cc1cccc(OCCNC(=O)c2cccc(Oc3ccc(C(F)(F)F)cc3[N+](=O)[O-])c2)c1` gave HT1080-NT tox -4.3%, IL-1B inflam inh 15.3, TDP1 cell CPT 23.1µM*, HT1080 IDH1KD tx -7.7%, 12-LOX inh -2.0% and DT40 TDP1 no CPT 29.1µM*.
Screening CCCCCCCCS(=O)c1sc2nc3c(cc2c1N)CCCC3 (stereo not drawn) returned HT1080-NT tox -6.2%, IL-1B inflam inh 16.0, TDP1 cell CPT 13µM*, HT1080 IDH1KD tx -4.7%, 12-LOX inh inconclusive and DT40 TDP1 no CPT inconclusive.
Screening Cc1ccc(C(=O)NCC(=O)N2CCC(Cc3ccccc3)CC2)cc1 returned HT1080-NT tox -0.3%, IL-1B inflam inh -69.1*, TDP1 cell CPT -14.9%, HT1080 IDH1KD tx -22.6%, 12-LOX inh -17.8% and DT40 TDP1 no CPT inconclusive.
